Assay results taken from PubChem BioAssay (NCATS).
Several values for one entry are separate records, joined by “and”; a condition that tells them apart may be missing. Equal entries are not always repeated. A number with no mark means an inactive call. Records with an inconclusive call do not appear. Entries that show only a call come without a potency. Activity calls are given as the source filed them. Unless noted, the call rests on the fitted dose curve; in most records, active means well fitted curve in the direction sought with a large enough effect; inconclusive means small, poorly fitted or top-dose-only effect, or another doubt; inactive means no such curve, though single readings can be large; an effect the other way counts as inactive or inconclusive.

Experiments:
[1] = qHTS for Inhibitors of Plasmodium falciparum (DD2) proliferation (AID 504314);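 further: parasite DNA measured by SYBR Green fluorescence after red cell lysis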; details: P. falciparum Dd2 in erythrocytes, SYBR Green growth, 72 h; series mostly up to 6.11 µM
Summary of the method: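 Parasite proliferation measured as SYBR Green signal from Plasmodium DNA, mature erythrocytes lacking DNA. 72 h incubation, 37C; activity scaled between vehicle and 0.29 uM artemisinin, with correction from vehicle-only plates.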

[2] = qHTS for Inhibitors of Plasmodium falciparum (GB4) proliferation (AID 504315); further: nearly all actives have a fitted effect of over 50% in size; details: P. falciparum GB4 in erythrocytes, SYBR Green DNA, 72 h; series mostly up to 6.7 µM
Summary of the method: (§1)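 Parasite growth measured as SYBR Green DNA fluorescence (ex 485, em 535 nm) after overnight lysis following 72 h culture at 37 °C, 0.3% parasitemia, 2.5% hematocrit. Values normalized against DMSO and 0.29 uM artemisinin controls, with plate-stack correction.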

[3] = qHTS for Inhibitors of Plasmodium falciparum (7G8) proliferation (AID 504316); further: nearly all actives have a fitted effect of over 65% in size; details: P. falciparum 7G8 in erythrocytes, SYBR Green DNA, 72 h; series mostly up to 6.7 µM
Summary of the method: as §1

[4] = qHTS for Inhibitors of Plasmodium falciparum (HB3) proliferation (AID 504318); further: nearly all actives have a fitted effect of over 60% in size; details: P. falciparum HB3 in erythrocytes, SYBR Green DNA, 72 h; series mostly up to 7.21 µM
Summary of the method: as §1

[5] = qHTS for Inhibitors of Plasmodium falciparum (CP250) proliferation (AID 504320); details: P. falciparum CP250 in erythrocytes, SYBR Green DNA, 72 h; series mostly up to 6.7 µM
Summary of the method: as §1

[6] = molecular target: Atrial natriuretic peptide receptor 1 (Homo sapiens) (UniProt P16066); assay: Natriuretic polypeptide receptor (hNpr1) antagonism - Pilot CMLD screen (AID 1347052; calls by dose curve;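 further: HEK293 cells with hNpr1 stimulated by hNppA peptide at 0.1 nM; cGMP level read as GloSensor luciferase luminescence after agonist stimulation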); details: HEK293 hNpr1 GloSensor cGMP luminescence, ANP-stimulated; series mostly up to 9.22 µM
[7] = molecular target: Cytochrome P450 3A4 (Homo sapiens) (UniProt P08684); assay: qHTS Assay for Inhibitors and Substrates of Cytochrome P450 3A4 (AID 884); details: recombinant CYP3A4, Luciferin-PPXE luminescence; series mostly up to 57.1 µM; further: nearly all actives have a fitted effect of over 50% in size
Summary of the method: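 Luminescent readout of luciferin produced by CYP3A4 (20 nM) dealkylation of Luciferin-PPXE, 25 uM (its KM). NADPH-driven reaction ran 60 min at RT after 10 min compound preincubation; data scaled to 57 uM ketoconazole as 100% inhibition.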

[8] = molecular target: Cytochrome P450 2D6 (Homo sapiens) (UniProt P10635); assay: qHTS Assay for Inhibitors and Substrates of Cytochrome P450 2D6 (AID 891); details: recombinant CYP2D6, luciferin-ME EGE luminescence; series mostly up to 57.1 µM; further: nearly all actives have a fitted effect of over 60% in size; further: potency means the concentration at half of the fitted maximal effect;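 on activity change, negative = inhibition: luciferin methyl ether substrate demethylated by CYP2D6 with NADPH regeneration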
Summary of the method: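 Luminescent read-out of luciferin formed by 5 nM human CYP2D6 demethylating 30 uM Luciferin-ME EGE (Km level) over 60 min at room temperature after NADPH regeneration addition. Data normalized to full inhibition by 1.43 uM quinidine.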

[9] = molecular target: Cytochrome P450 2C19 (Homo sapiens) (UniProt P33261); assay: qHTS Assay for Inhibitors and Substrates of Cytochrome P450 2C19 (AID 899); details: recombinant CYP2C19, luciferin-H EGE luminescence; series mostly up to 57.1 µM; further: nearly all actives have a fitted effect of over 60% in size; further: potency means the concentration at half of the fitted maximal effect
Summary of the method: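 5nM enzyme + 10uM Luciferin-H EGE (=KM), 50mM KPO4; cpd pin-transferred, 10 min 37C; NADPH regen, 60 min 37C; stopped w/ luciferin detection reagent, 20 min; luminescence. Normalized to 57uM ketoconazole (AC100).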

[10] = molecular target: Cytochrome P450 3A4 (Homo sapiens) (UniProt P08684); assay: qHTS Assay for Activators of Cytochrome P450 3A4 (AID 885); details: recombinant CYP3A4, Luciferin-PPXE luminescence, 60 min; series mostly up to 57.1 µM; further: nearly all actives have a fitted effect of over 65% in size
Summary of the method: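 Human CYP3A4 dealkylates Luciferin-PPXE to luciferin, which luciferase detection converts to light. Substrate was at its KM (25uM), buffer 200mM KPO4, reaction 60 min at RT.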

[11] = molecular target: Cytochrome P450 2C9 (Homo sapiens) (UniProt P11712); assay: qHTS Assay for Inhibitors and Substrates of Cytochrome P450 2C9 (AID 883); details: recombinant CYP2C9, luciferin-H luminescence, 60 min; series mostly up to 57.1 µM; further: nearly all actives have a fitted effect of over 60% in size
Summary of the method: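 Inhibition of CYP2C9 is scored as loss of luminescence, with 57uM sulphaphenazole defining 100% inhibition. Substrate Luciferin-H is used at 100uM, equal to its KM; enzyme at 10nM in 25mM KPO4, 60 min at 37C with NADPH regeneration.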

Sequence of Cytochrome P450 3A4 (Homo sapiens) (P08684 whole entry, looked up): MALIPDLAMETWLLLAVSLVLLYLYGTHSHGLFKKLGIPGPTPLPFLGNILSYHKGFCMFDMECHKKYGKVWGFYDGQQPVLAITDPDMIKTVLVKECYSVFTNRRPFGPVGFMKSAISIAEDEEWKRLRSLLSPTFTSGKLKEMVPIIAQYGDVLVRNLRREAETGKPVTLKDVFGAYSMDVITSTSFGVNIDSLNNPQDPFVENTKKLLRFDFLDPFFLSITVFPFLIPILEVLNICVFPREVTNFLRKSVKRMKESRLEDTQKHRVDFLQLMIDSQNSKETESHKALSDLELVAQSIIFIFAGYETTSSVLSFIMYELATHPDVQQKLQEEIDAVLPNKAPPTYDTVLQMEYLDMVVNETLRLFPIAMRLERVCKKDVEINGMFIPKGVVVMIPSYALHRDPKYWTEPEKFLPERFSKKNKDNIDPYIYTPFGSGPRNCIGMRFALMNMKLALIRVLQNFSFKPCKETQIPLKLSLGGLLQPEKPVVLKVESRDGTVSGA
Sequence of Cytochrome P450 2D6 (Homo sapiens) (P10635 whole entry, looked up): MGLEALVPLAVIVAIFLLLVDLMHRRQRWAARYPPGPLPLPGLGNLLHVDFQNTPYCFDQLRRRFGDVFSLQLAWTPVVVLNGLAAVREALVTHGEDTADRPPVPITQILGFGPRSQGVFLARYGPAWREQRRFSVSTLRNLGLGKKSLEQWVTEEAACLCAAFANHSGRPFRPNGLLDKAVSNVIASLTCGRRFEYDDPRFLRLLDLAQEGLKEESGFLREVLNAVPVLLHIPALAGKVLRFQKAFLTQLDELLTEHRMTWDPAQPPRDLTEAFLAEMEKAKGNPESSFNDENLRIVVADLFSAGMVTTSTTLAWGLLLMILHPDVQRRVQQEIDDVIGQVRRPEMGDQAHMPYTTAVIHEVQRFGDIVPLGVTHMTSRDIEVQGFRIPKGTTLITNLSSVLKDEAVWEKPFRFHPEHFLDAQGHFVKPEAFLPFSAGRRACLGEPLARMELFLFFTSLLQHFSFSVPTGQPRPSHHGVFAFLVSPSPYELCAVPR
Sequence of Atrial natriuretic peptide receptor 1 (Homo sapiens) (P16066 whole entry, looked up): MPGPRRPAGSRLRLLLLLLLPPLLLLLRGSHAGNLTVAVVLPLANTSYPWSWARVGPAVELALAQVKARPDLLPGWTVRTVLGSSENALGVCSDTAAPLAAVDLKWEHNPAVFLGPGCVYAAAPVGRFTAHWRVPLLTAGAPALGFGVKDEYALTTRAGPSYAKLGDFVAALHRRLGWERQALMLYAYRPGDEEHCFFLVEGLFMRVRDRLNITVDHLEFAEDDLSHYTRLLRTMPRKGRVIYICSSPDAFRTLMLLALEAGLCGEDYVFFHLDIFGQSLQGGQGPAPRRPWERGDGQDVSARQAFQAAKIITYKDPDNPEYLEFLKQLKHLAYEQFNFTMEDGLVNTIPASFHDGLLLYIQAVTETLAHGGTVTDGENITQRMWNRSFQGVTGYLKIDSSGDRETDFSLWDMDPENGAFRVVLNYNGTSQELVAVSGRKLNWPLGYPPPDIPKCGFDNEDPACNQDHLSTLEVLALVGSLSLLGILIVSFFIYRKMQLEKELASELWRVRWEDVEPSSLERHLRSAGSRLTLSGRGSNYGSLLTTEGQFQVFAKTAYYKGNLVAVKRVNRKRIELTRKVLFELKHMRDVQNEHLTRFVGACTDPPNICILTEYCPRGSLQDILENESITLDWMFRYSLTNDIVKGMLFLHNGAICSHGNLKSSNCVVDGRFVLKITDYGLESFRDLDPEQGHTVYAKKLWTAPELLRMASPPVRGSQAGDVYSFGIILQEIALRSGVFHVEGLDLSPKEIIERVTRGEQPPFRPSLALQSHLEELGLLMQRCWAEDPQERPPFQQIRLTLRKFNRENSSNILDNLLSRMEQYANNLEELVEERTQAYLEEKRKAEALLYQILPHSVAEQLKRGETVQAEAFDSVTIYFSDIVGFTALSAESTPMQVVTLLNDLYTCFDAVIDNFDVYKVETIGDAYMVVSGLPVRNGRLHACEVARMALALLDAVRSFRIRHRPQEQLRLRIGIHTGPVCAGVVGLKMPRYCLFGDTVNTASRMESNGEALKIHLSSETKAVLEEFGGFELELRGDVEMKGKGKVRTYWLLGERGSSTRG
Sequence of Cytochrome P450 2C19 (Homo sapiens) (P33261 whole entry, looked up): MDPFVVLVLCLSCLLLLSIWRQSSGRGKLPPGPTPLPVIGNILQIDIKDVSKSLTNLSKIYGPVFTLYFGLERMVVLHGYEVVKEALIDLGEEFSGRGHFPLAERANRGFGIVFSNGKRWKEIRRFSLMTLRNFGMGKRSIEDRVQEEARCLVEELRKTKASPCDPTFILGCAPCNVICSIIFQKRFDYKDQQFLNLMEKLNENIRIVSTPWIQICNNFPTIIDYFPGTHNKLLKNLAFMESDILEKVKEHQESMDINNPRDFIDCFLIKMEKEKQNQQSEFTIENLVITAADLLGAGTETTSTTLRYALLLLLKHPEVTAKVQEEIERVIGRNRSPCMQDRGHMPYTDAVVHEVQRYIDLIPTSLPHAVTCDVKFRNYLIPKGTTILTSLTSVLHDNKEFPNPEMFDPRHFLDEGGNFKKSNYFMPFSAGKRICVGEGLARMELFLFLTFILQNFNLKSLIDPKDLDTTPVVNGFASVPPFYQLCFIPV
Sequence of Cytochrome P450 2C9 (Homo sapiens) (P11712 whole entry, looked up): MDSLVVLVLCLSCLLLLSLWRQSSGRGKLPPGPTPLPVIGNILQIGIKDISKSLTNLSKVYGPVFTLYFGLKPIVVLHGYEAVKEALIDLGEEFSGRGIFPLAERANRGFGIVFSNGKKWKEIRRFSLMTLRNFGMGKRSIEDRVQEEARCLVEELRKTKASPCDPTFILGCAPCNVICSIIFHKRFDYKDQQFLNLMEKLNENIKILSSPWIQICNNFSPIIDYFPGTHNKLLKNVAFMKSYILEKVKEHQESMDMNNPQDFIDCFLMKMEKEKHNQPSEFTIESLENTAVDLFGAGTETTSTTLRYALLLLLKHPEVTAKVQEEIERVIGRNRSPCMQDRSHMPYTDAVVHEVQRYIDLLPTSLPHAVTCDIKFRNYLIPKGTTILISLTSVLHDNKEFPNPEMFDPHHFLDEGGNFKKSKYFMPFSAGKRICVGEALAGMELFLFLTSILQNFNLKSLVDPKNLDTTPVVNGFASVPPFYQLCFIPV

For CCN1C(=NCc2ccccc2)N[C@@H](CCc2ccccc2)[C@H](C(=O)OC)[C@H]1C, the Potency [1] was “inactive”, the Potency [2] was “inactive” and the Potency [3] was “inactive”. The Potency [4] was “inactive”, the Potency [5] was “inactive” and the Potency [6] was “inactive”.

With CC(=O)OC[C@H]1O[C@H](CCON=C(C)CCC(=O)OC[C@H]2O[C@H](C#Cc3ccccc3)C=C[C@H]2Oc2ccc(C)cc2)C=C[C@H]1OC(C)=O the Potency [1] was “inactive”, the Potency [2] was “inactive” and the Potency [3] was “inactive”. The Potency [4] was “inactive”, the Potency [5] was “inactive” and the Potency [6] was “inactive”.

In the case of CC(=O)OC[C@H]1O[C@@H](ON=C[C@@H](C)[C@H](OCc2ccccc2)C(C)C)[C@@H](OC(C)=O)[C@@H](OC(C)=O)[C@@H]1OC(C)=O, the Potency [1] is reported as “inactive”, the Potency [2] is reported as “inactive” and the Potency [3] is reported as “inactive”. The Potency [4] was “inactive”, the Potency [5] was “inactive” and the Potency [6] was “inactive”.

Cc1c(O)ccc2c1OCO2 showed an activity change, negative = inhibition [7] of -25.6% [at 11.4 µM], an activity change, negative = inhibition [8] of -1.17% [at 11.4 µM] and an activity, negative = inhibition [9] of 39.4% [at 11.4 µM]. The Potency [1] was “inactive”, the Potency [2] was “inactive” and the Potency [3] was “inactive”. For the same compound, the Potency [4] was “inactive”, the Potency [5] was “inactive” and the Potency [6] was “inactive”.

For CCCCCCCC1=CC2=CC(=O)C(C)(OC(C)=O)C(=O)C2=CN1CCc1ccccc1 (stereo unspecified), the activity change, positive = activation [10] was -45.9% [at 11.4 µM], the Potency [8] was 3.16 µM (active) and the activity, negative = inhibition [9] was 78.5% [at 11.4 µM]. The Potency [1] was “inactive”, the Potency [2] was “inactive” and the Potency [3] was “inactive”. For the same compound, the Potency [4] was “inactive”, the Potency [5] was “inactive” and the Potency [6] was “inactive”.

For CCN1C(=O)[C@@H]2[C@H]3[C@H](O)[C@H](O)CC(=NO[C@H](C)CN4CCCc5nc(C)c(C)cc54)[C@@H]3CC[C@H]2C1=O, the Potency [1] was “inactive”, the Potency [2] was “inactive” and the Potency [3] was “inactive”. The Potency [4] was “inactive”, the Potency [5] was “inactive” and the Potency [6] was “inactive”.

With C[C@@H]1C=CCCO[C@]12C(=O)Nc1ccccc12 the Potency [1] was “inactive”, the Potency [2] was “inactive” and the Potency [3] was “inactive”. For the same compound, the Potency [4] was “inactive”, the Potency [5] was “inactive” and the Potency [6] was “inactive”.

For C=CCOC(=O)N[C@@H](c1coc2ccccc2c1=O)[C@@H](C)C=CCC(=O)OC, the Potency [1] was “inactive”, the Potency [2] was “inactive” and the Potency [3] was “inactive”. For the same compound, the Potency [4] was “inactive”, the Potency [5] was “inactive” and the Potency [6] was “inactive”.

For Cc1cc2c(nc1C)CCCN2CC(O)CN1CCCc2nc(-c3ccc(Br)cc3)ccc21 (stereo unspecified), the Potency [1] was “inactive”, the Potency [2] was “inactive” and the Potency [3] was “inactive”. For the same compound, the Potency [4] was “inactive”, the Potency [5] was “inactive” and the Potency [6] was “inactive”.

For COC(=O)CCCC1=CC2=CC(=O)C(C)(O)C(=O)C2=CO1 (stereo unspecified), the Potency [1] was “inactive”, the Potency [2] was “inactive” and the Potency [3] was “inactive”. The Potency [4] was “inactive”, the Potency [5] was “inactive” and the Potency [6] was “inactive”.

With C=C(C)CCCN1C=C(C(C)=O)C(c2ccccc2)NC1=O (stereo unspecified) the Potency [1] was “inactive”, the Potency [2] was “inactive” and the Potency [3] was “inactive”. For the same compound, the Potency [4] was “inactive”, the Potency [5] was “inactive” and the Potency [6] was “inactive”.

In the case of C=CCC1(c2ccccc2)Oc2ccccc2-c2nc3cc(Cl)c(Cl)cc3nc21 (stereo unspecified), the activity change, negative = inhibition [11] is reported as -6.17% [at 11.4 µM] and 38.3% [at 11.4 µM], the activity change, negative = inhibition [7] is reported as -17.8% [at 11.4 µM] and -22.2% [at 11.4 µM] and the activity change, negative = inhibition [8] is reported as 2.78% [at 11.4 µM] and 6.33% [at 11.4 µM]. For the same compound, the activity, negative = inhibition [9] was 39.4% [at 11.4 µM] and 70.5% [at 11.4 µM], the Potency [1] was “inactive” and the Potency [2] was “inactive”. The Potency [3] was “inactive”, the Potency [4] was “inactive” and the Potency [5] was “inactive”. For the same compound, the Potency [6] was “inactive”.

With COC[C@@H](O)[C@H]1OCc2cccc(OC)c2[C@H]1C=Cc1ccccc1 the Potency [1] was “inactive”, the Potency [2] was “inactive” and the Potency [3] was “inactive”. The Potency [4] was “inactive”, the Potency [5] was “inactive” and the Potency [6] was “inactive”.

For CC1=C(C)CC(c2ccccc2)C(C(=O)c2ccccc2O)C1 (stereo unspecified), the activity change, negative = inhibition [7] was -21.6% [at 11.4 µM], the activity change, negative = inhibition [8] was 6.86% [at 11.4 µM] and the activity, negative = inhibition [9] was -23.3% [at 11.4 µM]. For the same compound, the Potency [1] was “inactive”, the Potency [2] was “inactive” and the Potency [3] was “inactive”. For the same compound, the Potency [4] was “inactive”, the Potency [5] was “inactive” and the Potency [6] was “inactive”.

In the case of C=CCC12OC3(OC)CC1[C@H](C)[C@@H](c1ccccc1)C2[C@@]3(C)O (stereo partly specified), the Potency [1] is reported as “inactive”, the Potency [2] is reported as “inactive” and the Potency [3] is reported as “inactive”. For the same compound, the Potency [4] was “inactive”, the Potency [5] was “inactive” and the Potency [6] was “inactive”.

In the case of CCO[C@@H]1C[C@@]1(C=C[C@@H](C)[C@H](OC)c1ccccc1Br)C(=O)OC, the Potency [1] is reported as “inactive”, the Potency [2] is reported as “inactive” and the Potency [3] is reported as “inactive”. For the same compound, the Potency [4] was “inactive”, the Potency [5] was “inactive” and the Potency [6] was “inactive”.

In the case of COC(=O)C12CC3(CCC4C5C(C(OCc6ccccc6)C41)C52)OCCO3 (stereo unspecified), the activity change, negative = inhibition [7] is reported as -29.8% [at 11.4 µM], the activity change, negative = inhibition [8] is reported as 0.322% [at 11.4 µM] and the Potency [9] is reported as 1.58 µM (active). For the same compound, the Potency [1] was “inactive”, the Potency [2] was “inactive” and the Potency [3] was “inactive”. For the same compound, the Potency [4] was “inactive”, the Potency [5] was “inactive” and the Potency [6] was “inactive”.

For CC12C=C(C=CCCc3ccco3)C(C)(C1)C(CCc1ccco1)CC2=O (stereo unspecified), the Potency [1] was “inactive”, the Potency [2] was “inactive” and the Potency [3] was “inactive”. The Potency [4] was “inactive”, the Potency [5] was “inactive” and the Potency [6] was “inactive”.

In the case of O=C(Oc1ccccc1)[C@H]1O[C@H]1c1ccccc1, the Potency [1] is reported as “inactive”, the Potency [2] is reported as “inactive” and the Potency [3] is reported as “inactive”. The Potency [4] was “inactive”, the Potency [5] was “inactive” and the Potency [6] was “inactive”.

In the case of CCOC(=O)CN1C(=O)NC(c2cccs2)C(C(=O)OC)=C1C (stereo unspecified), the Potency [1] is reported as “inactive”, the Potency [2] is reported as “inactive” and the Potency [3] is reported as “inactive”. For the same compound, the Potency [4] was “inactive”, the Potency [5] was “inactive” and the Potency [6] was “inactive”.
